High-throughput results from PubChem BioAssay.
CYP2C19 inhib: inhibitors of human CYP2C19. P33261. CYP2C19 Supersomes, luciferin-H EGE luminescence, 30 min. inhibition, % at 5 µM. 21% of 96,000 active. AID 778;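 active = CYP2C19 inhibition above a set limit at 5 µM in the primary screen, cut at about 50% in these data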;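 also: plate controls were negative control wells for no effect and 2.5 mM tranylcypromine positive control for full effect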
Target sequence (P33261 whole entry, looked up): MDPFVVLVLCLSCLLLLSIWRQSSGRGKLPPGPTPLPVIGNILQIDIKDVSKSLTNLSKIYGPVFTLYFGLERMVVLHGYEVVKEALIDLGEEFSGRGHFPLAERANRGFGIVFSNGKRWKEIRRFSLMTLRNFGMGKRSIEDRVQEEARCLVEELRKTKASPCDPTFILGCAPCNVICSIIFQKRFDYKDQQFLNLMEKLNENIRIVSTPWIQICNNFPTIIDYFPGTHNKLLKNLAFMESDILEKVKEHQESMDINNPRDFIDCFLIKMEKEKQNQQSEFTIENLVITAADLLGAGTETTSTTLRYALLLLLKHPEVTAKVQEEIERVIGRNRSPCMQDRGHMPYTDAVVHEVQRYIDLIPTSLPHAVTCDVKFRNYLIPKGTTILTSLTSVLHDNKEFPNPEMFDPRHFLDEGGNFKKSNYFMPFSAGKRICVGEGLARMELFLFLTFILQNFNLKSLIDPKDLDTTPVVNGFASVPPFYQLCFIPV
CYP2C9 act: increases human cytochrome P450 2C9 activity; P11712; 1.4% of 96,000 active; recombinant CYP2C9, luciferin-H conversion, luminescence; active compounds read high; factor 1 = untreated enzyme, 0 = blocked; activation factor at 5 µM;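 active = activation factor of 2 or more for CYP2C9 at a 5 µM dose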;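 also: 0 = sulfaphenazole-blocked wells and 1 = vehicle-only wells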
CYP2C19 activ: increases human CYP2C19 enzyme activity. P33261. recombinant CYP2C19, luciferin-H EGE luminescence; active compounds read high; 0 = fully inhibited enzyme, 1 = untreated enzyme. activation factor at 5 µM. 96,000 tested, under 10 active;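 active = activation factor of at least 2 at 5 µM in the primary screen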;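 also: 0 = wells with 2.5 mM tranylcypromine and 1 = vehicle-only wells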
PLAP activator: activates human placental alkaline phosphatase; purified PLAP enzyme, luminescent substrate read-out; active compounds read high; activation fold at 20 µM; 1.2% of 96,000 active; in the data active = activation fold above about 2
CYP2C9 inh: inhibitors of human CYP2C9; P11712; inhibition, % at 5 µM; CYP2C9 Supersomes, luciferin-H conversion, luminescence; 20% of 96,000 active;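 active = blocking of liver enzyme CYP2C9 beyond about 50% at 5 µM, limit read from the data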
The depositor's hits bear a star. A selection: hits, their analogues and other compounds. The true share with any hit is near 31%.

SMILES	CYP2C19 inhib	CYP2C9 act	CYP2C19 activ	PLAP activator	CYP2C9 inh
Cc1ccc(CCNC(=O)C23CN(Cc4ccccc4)CC2C(c2cccc([N+](=O)[O-])c2)=NO3)cc1 (stereo not drawn)	77.1*	0.3	0.2	1.4	75.0*
COc1cccc(C2=CC(c3cccc(OC)c3OC)n3nnnc3N2)c1 (stereo not drawn)	97.5*	0.1	0	1.1	89.5*
O=C(Nc1nnc(SCc2ccccc2Cl)s1)C1COc2ccccc2O1 (stereo not drawn)	10.1	0.5	0.9	1.4	54.7*
CC1=CC(c2ccccc2)n2nc(NS(=O)(=O)c3ccc(C)cc3)nc2N1 (stereo not drawn)	-7.5	0.8	1.1	1.2	24.4
CCOC(=O)c1sc2nc(CC(=O)OC)nc(N3CCN(c4ccccn4)CC3)c2c1C	68.4*	0.2	0.3	1.3	84.8*
COc1ccc(N2CCN(c3nc(NCCc4ccc(OC)c(OC)c4)nc(OC)n3)CC2)cc1	82.2*	0.2	0.2	0.9	83.0*
CCOC(=O)c1[nH]c(CSc2nnc(-c3ccncc3)n2CCOC)c(C(=O)OCC)c1C	65.0*	0.1	0.3	1	94.3*
CCOC(=O)c1ccc(N2C(=O)CC(NC3CCN(C(=O)c4cccc(Cl)c4)CC3)C2=O)cc1 (stereo not drawn)	34.1	0.7	0.7	1.5	33.1
COc1cccc(C(=O)N2CCN=C2SCc2cccnc2)c1OC	86.3*	0.6	0.1	1.4	41.9
O=C(O)CCN1C(=O)c2ccccc2C1=O	-7.6	0.7	1.1	0.8	28.1
CN(Cc1ccccc1)C(=O)C1CCCN(Cc2ccc(Cl)cc2)C1 (stereo not drawn)	24.8	0.9	0.8	1.3	12.0
CC(C)=CC1C=C(C)C(C)C2C(=O)NNC(=O)C12 (stereo not drawn)	51.4*	0.9	0.5	1.2	10.7
COc1ccc(N2C(N)=C(C#N)C(c3cccnc3)C3=C2CC(C)(C)CC3=O)cc1 (stereo not drawn)	30.4	0.4	0.7	1.1	55.9*
CCOC(=O)CC1C(=O)NCCN1Cc1cccc(C(F)(F)F)c1 (stereo not drawn)	55.2*	1.2	0.4	1.5	-20.1
CCCN1C(=O)c2ccc(C(=O)NC3CCCCC3)cc2C1=O	-2.3	0.9	1	0.9	10.7
O=C(CN1C(=O)COc2ccccc21)NCc1ccccn1	1.1	1	1	1	0.9
O=C(N/N=C/c1ccc(O)c(O)c1O)/C(=C/c1ccc([N+](=O)[O-])cc1)NC(=O)c1ccccc1	15.4	0.9	0.8	1.9	13.4
c1ccc(CCn2nnnc2C(c2cccnc2)N2CCN(c3ccccc3)CC2)cc1 (stereo not drawn)	80.7*	0.3	0.2	1.6	72.7*
COc1cccc(C2N(c3cccc(Cl)c3)C(=O)C3CCCN32)c1 (stereo not drawn)	69.7*	0.1	0.3	1.6	88.4*
Cc1ccc(C)c(NC(=O)CSc2nnc(CCNC(=O)OC(C)(C)C)o2)c1	79.9*	0.7	0.2	1.5	34.0
Nc1nc(-c2cccc(NS(=O)(=O)c3ccccc3)c2)cs1	98.7*	0	0	1.1	95.4*
COc1ccc(OC)c(C2CC(=O)N3CN(c4cccc(Cl)c4C)CSC3=C2C#N)c1 (stereo not drawn)	30.9	0	0.7	1.1	96.8*
OC1(c2cccnc2)CCN(Cc2nnnn2C2CCCCC2)CC1	25.9	0.9	0.7	0.9	14.3
O=C(NC(C(=O)O)c1ccccc1)c1ccccc1 (stereo not drawn)	-0.5	1	1	1.1	-1.9
O=C(/C=C/NNC(=O)c1ccccc1)c1ccccc1	17.3	0.9	0.8	1.4	7.2
SMILES	CYP2C19 inhib	CYP2C9 act	CYP2C19 activ	PLAP activator	CYP2C9 inh
CC(=O)Nc1ccc(C(=O)N2CCCC2)cc1	5.8	1.1	0.9	1	-9.8
Cc1ccc(C)c(NC(=O)CNS(=O)(=O)c2ccccc2)c1	78.7*	2.1*	0.2	1	-105.1
Cc1cccc(OCCCC(=O)Nc2ccc(Br)cc2)c1	58.7*	0.6	0.4	0.9	41.8
Cn1c(CCNC(=O)c2cccs2)nnc1SCC(=O)N1CCN(c2ccccc2)CC1	10.6	1	0.9	0.9	4.5
Cc1ccc(Cn2ccc(NC(=O)c3cc(-c4ccc(Cl)cc4)on3)n2)cc1	4.7	0.8	1	0.9	22.0
OC1(Cc2ccn[nH]2)CCCCC1	1.0	1	1	0.9	2.7
c1ccc2sc(SN3CCOCC3)nc2c1	81.8*	0.8	0.2	0.8	18.0
O=[n+]1c2c(n([O-])c3ccccc31)CCCC2	0.1	0.8	1	1.1	22.7
Cc1oc(-c2ccccc2F)nc1CN1CCC(C(=O)NCCC2=CCCCC2)CC1	4.7	2.3*	1	1.8	-126.6
CC1Oc2ccccc2N(CC(=O)Nc2ccc3c(c2)OCO3)C1=O (stereo not drawn)	27.4	1	0.7	1	-0.4
Cc1cccc(NC(=S)N2CCC(N(C)CC3CCCO3)CC2)c1C (stereo not drawn)	-15.7	1.1	1.2	1	-9.3
COc1ccc(NS(=O)(=O)c2ccc(OC)c3ccccc23)cn1	17.3	0.1	0.8	1.2	85.2*
CC1(C)Cc2c(c(N3CCOCC3)nc3sc4c(NCc5ccco5)nnnc4c23)CS1	61.4*	0.1	0.4	1.5	93.4*
CCn1cnc2cc(NCc3ccc(OC)cc3)ccc21	73.2*	0.9	0.3	1	7.1
CCc1cc2ccc(C)cc2nc1SCC(=O)N1CCN(C(=O)c2ccco2)CC1	65.4*	0.1	0.3	1.7	93.6*
COC(=O)c1c(NC(=O)CN2CCN(c3ccccc3)CC2)c2c(C)cccc2n1C	33.8	0.7	0.7	1.4	27.3
O=C(C1CCN(c2ccc(N3CCOCC3)nn2)CC1)N1CCN(c2ccc(F)cc2)CC1	0.8	1	1	1.4	3.5
CC(C)C(NS(=O)(=O)c1cccs1)C(=O)N1CCc2ccccc2C1 (stereo not drawn)	78.6*	0.6	0.2	1.1	43.3
COc1ccc(NC(=O)Cn2nc(Cc3cccnc3)c3ccccc3c2=O)cc1OC	4.3	0.8	1	1	17.7
CSc1nc(Oc2ccccc2)c2sccc2n1	9.6	0.4	0.9	0.9	60.0*
CCCCNc1nc(CC)c2c(c1C#N)CCCC2	25.5	0.6	0.7	1.1	38.1
CCCn1c(NCc2cc(OC)ccc2OC)nc2ccccc21	68.1*	0.7	0.3	0.8	28.0
CCOC(=O)COc1ccsc1C(=O)OC	9.7	1.1	0.9	0.8	-10.3
CCOC(=O)c1c(NC(=O)OC)sc2c1CCC2	1.1	1.1	1	0.8	-8.9
Cc1cc2cc(CNC(=O)c3ccc(S(=O)(=O)N4CCCC4)cc3)ccc2n1C	4.5	0.2	1	1.2	81.6*
COc1ccc(Oc2nc(Oc3ccc(OC)cc3)nc(Oc3ccc(OC)cc3)n2)cc1	-8.9	1.1	1.1	0.9	-12.7
COCCNC(=O)CS(=O)(=O)Cc1nc(-c2ccc(C)cc2)oc1C	19.6	0.7	0.8	1.5	25.4
CCOC(=O)Cc1c(C)nc2c(C#N)c[nH]n2c1=O	25.2	1	0.7	1	3.2
CC(Nc1ccccc1)C(=O)Nc1ccc(F)cc1 (stereo not drawn)	34.6	0.7	0.7	1	27.0
